From PubChem BioAssay
In the library only some 9.5% were active in any assay of this set; here they are far more common.
Tau fibril ThT: tau fibrillization inhibition (ThT binding) | P10636 | recombinant tau K18 P301L, heparin-induced fibrillization, ThT fluorescence | Potency, µM (series often up to 57.4 µM), for inactives: top-dose activity, negative = inhibition, usual class: inhibitors | actives 2.1% (n = 270,000) | AID 1460; further: nearly all actives have a fitted effect of over 55% in size
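Using a mix of unlabeled (15 uM) and Alexa 594-labeled (0.24 uM) tau K18 P301L, heparin-triggered fibrillization over 6 hr at 37 C was scored by ThT fluorescence.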
NPSR antagonist: blocks cAMP signaling of the human neuropeptide S receptor. Potency, µM (titrated, usually from 38.3 µM), for the others: top-dose activity change, negative = inhibition, usual class: inhibitors. actives 1% (n = 220,000). CHO-NPSR cells, cAMP TR-FRET, antagonist mode. Q6W5P4; further: nearly all actives have a fitted effect of over 50% in size
Target sequence (Q6W5P4 whole entry, looked up): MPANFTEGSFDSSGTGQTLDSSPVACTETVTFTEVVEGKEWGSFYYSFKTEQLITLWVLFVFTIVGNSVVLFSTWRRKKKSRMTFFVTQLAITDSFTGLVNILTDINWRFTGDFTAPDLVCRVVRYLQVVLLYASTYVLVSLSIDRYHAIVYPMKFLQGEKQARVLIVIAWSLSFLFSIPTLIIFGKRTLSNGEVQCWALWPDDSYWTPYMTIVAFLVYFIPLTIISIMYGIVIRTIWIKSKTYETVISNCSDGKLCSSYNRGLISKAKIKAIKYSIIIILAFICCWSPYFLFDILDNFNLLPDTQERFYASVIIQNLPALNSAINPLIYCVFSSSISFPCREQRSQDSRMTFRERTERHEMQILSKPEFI
ALDH1A1 inh: inhibitors of human aldehyde dehydrogenase 1A1; P00352; Purified ALDH1A1, NADH fluorescence, propionaldehyde substrate; Potency, µM (doses to about 75.3 µM), for inactives: top-dose activity, negative = inhibition, usual class: inhibitors; actives 7.3% (n = 220,000); AID 1030; active means well fitted inhibition curve with a large enough effect, not every such curve was filed as active; inconclusive means small, poorly fitted or top-dose-only effect, or another doubt; inactive means no such curve, though single readings can be large or run the other way;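 further: plate controls were no enzyme wells and a reference inhibitor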
HPGD block: inhibitors of human 15-hydroxyprostaglandin dehydrogenase (HPGD); P15428; purified HPGD, NADH fluorescence kinetic, PGE2 substrate; Potency, µM, for the others: top-dose activity change, negative = inhibition, actives largely listed as inhibitors; actives 4.3% (n = 150,000); active means well fitted inhibition curve with a large enough effect, not every such curve was filed as active; inconclusive means small, poorly fitted or top-dose-only effect, or another doubt; inactive means no such curve, though single readings can be large or run the other way
Target sequence (P15428 whole entry, looked up): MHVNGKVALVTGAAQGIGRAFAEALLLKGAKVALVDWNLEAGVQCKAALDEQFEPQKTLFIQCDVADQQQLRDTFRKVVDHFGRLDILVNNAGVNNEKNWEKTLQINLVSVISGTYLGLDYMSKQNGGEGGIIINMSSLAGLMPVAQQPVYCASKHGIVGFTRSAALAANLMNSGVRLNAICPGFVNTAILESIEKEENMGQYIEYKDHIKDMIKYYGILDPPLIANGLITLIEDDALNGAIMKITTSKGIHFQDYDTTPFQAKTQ
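20 nM HPGD preincubated 15 min at room temperature with compound in 50 mM Tris-HCl pH 8, 0.01% Tween 20. Started with 1 mM NAD+ and 30 uM prostaglandin E2; NADH fluorescence (360/450 nm) read 5 times over 30-s intervals, last minus first.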
Tau FP inhib: inhibitors of human tau fibril formation; P10636; K18 P301L tau heparin fibrillization, Alexa594 FP, 6 h; Potency, µM (highest dose often 57.7 µM), for inactives: at the highest dose activity, negative = inhibition, most hits filed as inhibitors; actives 0.39% (n = 280,000); AID 1468; further: nearly all actives have a fitted effect of over 55% in size
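Heparin (20 uM) drove fibril formation of recombinant tau K18 P301L, 15 uM unlabeled with 0.24 uM Alexa 594 label, for 6 hr at 37 C in 100 mM sodium acetate pH 7. Fluorescence polarization (555/632 nm) read 1 hr after 30 uM ThT.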
Tau fluor cs: counter-screen for tau fibril formation inhibitors | Potency, µM (doses to about 57.7 µM), inactives show at the highest dose activity change, negative = decrease | AID 1463 | tau K18 P301L Alexa594 fluorescence, heparin fibrillization | actives 0.93% (n = 280,000); further: nearly all actives have a fitted effect of over 55% in size
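Human tau K18 P301L (15 uM unlabeled, 0.24 uM Alexa 594-labeled) in 100 mM sodium acetate pH 7 with 20 uM heparin, 6 hr at 37 C. ThT 30 uM added, 1 hr ambient; Alexa 594 FP and total fluorescence read at 555/632 nm.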
* = called active by the depositor; ? = inconclusive; . = not tested or not shown; [ ] = remark or other dose. Unless noted, the call rests on the fitted dose curve; in most records, active means well fitted curve in the direction sought with a large enough effect; inconclusive means small, poorly fitted or top-dose-only effect, or another doubt; inactive means no such curve, though single readings can be large; an effect the other way counts as inactive or inconclusive. Unless noted, on the % scale 0 is the no-effect control and ±100 the full control effect; potency means the concentration at half of the fitted maximal effect.

SMILES	Tau fibril ThT	NPSR antagonist	ALDH1A1 inh	HPGD block	Tau FP inhib	Tau fluor cs
COc1cccc(C(=O)Nc2nc(-c3nnn(-c4cccc(Cl)c4C)c3C)ns2)c1	5%	.	.	.	-6%	-14%
COc1ccc(Cc2nnc(SCC(=O)N3CCCC3)o2)cc1	-2%	-7%	3%	.	-6%	8%[2.34 µM]
COc1ccc(/C(C)=C2\SC(=S)N(CCC(=O)O)C2=O)cc1	?	-11%[46.1 µM]	-9%	-27%	12%	-5%
COc1cc2c(=O)n(Cc3ccccc3)c(=O)n(CC(=O)C(C)(C)C)c2cc1OC	-4%	-3%	.	.	-10%	-10%
COc1ncnc2c1oc1nc(CC(C)C)c3c(c12)CCCC3	6%	-22%[46.1 µM]	14µM*	-7%	-1%	-2%
COc1ccc(Br)cc1CN1CCCCCCC1	-6%	-1%[46.1 µM]	-6%	-9%	-5%	-3%
CCCCc1c(O)nc2sc3cc(OC)ccc3n2c1=O	-13%	-21%[46.1 µM]	4%	16µM*	2%	-7%
O=C(Nc1ccncc1)c1cccc(F)c1	3%	-11%[46.1 µM]	6%	1%	-1%	-3%
Cc1ccc(C(=O)Nc2cccc(C(=O)NCc3ccccc3)c2)o1	0%	0%[46.1 µM]	-2%	-19%	-4%	0%
CN(CCCC[C@H](CNCc1ccc(-c2ccccc2)cc1)N1C[C@H](c2ccccc2)N(CCc2ccc(Cl)c(Cl)c2)C(=O)C1=O)Cc1ccc(-c2ccccc2)cc1	?	10µM*	.	.	-1%	20%
O=C(c1ccc([N+](=O)[O-])cc1)N1CCc2ccccc2C1	-3%	0%	5%	28µM*	2%	-3%
Cc1ccc(C2c3[nH]c4ccccc4c3CCN2C(=O)Nc2ccc(C)c(C)c2)cc1 (stereo not given)	0%	.	.	.	5%	-18%
CCS(=O)(=O)c1ccc2c(c1)N(S(C)(=O)=O)CC(C(=O)NN)O2 (stereo not given)	8%	14%	0.56µM*	.	3%	5%
O=C(CCC(=O)NC1CCCCC1)N/N=C/c1ccncc1	-3%	41%	9%	.	-7%	-6%
CC(C)CC(=O)N1CCN(Cc2ccccc2[N+](=O)[O-])CC1	1%	2%	0.089µM*	.	0%	-2%
CN(CCNC(=O)c1cn(C)c2ccc(S(=O)(=O)N3CCCC3)cc2c1=O)CCc1ccccc1	-5%	17%[46.1 µM]	32µM*	-7%	0%	-3%
CCCCCCSc1nnc(-c2cnn(-c3ccccc3)c2-n2cccc2)n1C	?	?	7.1µM*	?	8%	-14%
CC(=O)c1ccc(NC(=O)C2CC(=O)N(Cc3ccccc3)C2)cc1 (stereo not given)	8.9µM*	-16%[46.1 µM]	14µM*	-8%	-1%	-17%
O=C(Oc1c(CN2CCOCC2)cc(Cl)c2cccnc12)c1ccccc1F	-25%	7.9µM*	-1%	.	0%	-16%
CCOc1ccccc1C(=O)Nc1c(C(=O)Nc2ccc(F)cc2)oc2ccccc12	5%	.	.	.	?	-27%
CCOc1ccc(CNC(=O)CCn2nc(C)c3c(C)n(-c4ccccc4)nc3c2=O)cc1	9%	.	.	.	3%	7%
CN(C)C=Nc1ncc2c3ccccc3n(Cc3ccccc3)c2c1C#N	9%	-22%[46.1 µM]	?	?	?	?
CC(=O)OC[C@@H]1O[C@@H](O/N=C2/C[C@@H](O)[C@@H](O)[C@@H]3[C@@H]4C(=O)N(Cc5ccc6c(c5)OCO6)C(=O)[C@H]4CC[C@@H]23)[C@H](OC(C)=O)[C@H](OC(C)=O)[C@@H]1OC(C)=O	-2%[11.5 µM]	.	13%[13.5 µM]	.	0%[11.6 µM]	-6%[11.6 µM]
CCOC(=O)/C(=C\c1cccnc1)C(=O)c1cc(C(C)=O)c(Nc2ccccc2)s1	?	3.2µM*	?	20µM*	?	-15%
CN(CCc1ccccn1)C(=O)CC1C(=O)NCCN1Cc1ccccc1C(F)(F)F (stereo not given)	-11%	-14%	?	.	-9%	-2%
SMILES	Tau fibril ThT	NPSR antagonist	ALDH1A1 inh	HPGD block	Tau FP inhib	Tau fluor cs
CC#CCN1c2ccccc2[C@]23C[C@@H](C(=O)OC)N(S(=O)(=O)c4ccc(C)cc4)C2=NC(C(=O)OC)=C(C(=O)OC)[C@H]13	-5%[11.5 µM]	.	4%[13.5 µM]	-6%	1%[11.6 µM]	-14%[11.6 µM]
COC(=O)NC(c1cccc(C)c1)[C@@]1(C(=O)OC)CCCC1=O (stereo not given in full)	-8%[11.5 µM]	.	12%[13.5 µM]	.	-1%[11.6 µM]	-4%[11.6 µM]
CC(=O)N[C@@H](Cc1c[nH]c2ccccc12)C(=O)OCC(=O)Nc1ccc(S(=O)(=O)N(C)C)cc1	4%	0%	4µM*	.	4%	-6%
CCN(CC)c1ccc(C=C2C(=O)OC(C)(C(C)(C)C)OC2=O)cc1 (stereo not given)	-6%	3%[46.1 µM]	1%	-12%	0%	-5%
O=S1(=O)C=C(Sc2nc3cc(Cl)ccc3o2)c2ccccc21	?	?	?	.	25µM*	7.1µM*[quencher]
C/C(=N\NC(=O)c1ccc(N/N=C(\C)c2ccc(O)cc2)cc1)c1ccc(O)cc1	3.2µM*	?	?	.	?	16µM*[quencher]
CCOc1ccc2c(c1)c1nnc(SCC(=O)N3CCCCC3C)nc1n2C (stereo not given)	-8%	?	13µM*	16µM*	3%	3%
COC(=O)CN1C(=O)C(O)(CC(=O)c2ccc(C)cc2)c2ccccc21 (stereo not given)	-1%	-3%[46.1 µM]	8.9µM*	5%	-3%	-1%
CC(C(=O)NCC1CCCCC1)N1CCN(S(=O)(=O)c2ccccc2F)CC1 (stereo not given)	0%	-18%	16µM*	.	2%	-5%
C=C(C)C(O)/C=C/c1cccc(OC)c1 (stereo not given)	?	.	-9%[13.5 µM]	.	1%[11.6 µM]	-21%[11.6 µM]
O=C(c1ccc(O)cc1)c1ccc(C(=O)c2ccc(O)cc2)cc1	-3%	10%	3%	22µM*	?	-15%
CCOc1ccccc1-n1nnnc1SCC(=O)NC(=O)Nc1ccc2c(c1)OCCO2	-5%	?	13µM*	-15%	-1%	-25%
COc1ccccc1-n1cnnc1SCC(=O)N1CC(=O)Nc2ccccc21	-7%	-25%[46.1 µM]	4.5µM*	-5%	5%	-2%
Cc1ccc(N2CCN(C(=O)N3CCOCC3)CC2)cc1C	?	-7%	0%	.	-3%	4%[2.34 µM]
Cc1cc(C)cc(N(CC(=O)Nc2ccccc2-c2ccccc2)S(=O)(=O)c2ccccc2)c1	7%	-30%	-3%	10µM*	6%	2%
Cc1ccc2occ(CC(=O)Nc3c(C(=O)Nc4ccc(Cl)cc4)oc4ccccc34)c2c1	7%	.	.	.	?	?
Nc1nc(-c2cccs2)c(NC(=O)c2ccccc2)s1	14µM*	-2%[7.67 µM]	20µM*	-6%	?	?
CC(=O)Nc1cccc(NC(=O)CSc2ncc(-c3ccc(Cl)cc3)n2Cc2ccco2)c1	?	?	-10%	-24%	?	?
COc1ccc(C(=O)N2CCC3(CC2)CN(C(=O)NC(C)C)C3)cc1	.	.	7%	-2%	.	.
O=C(O)COc1c(Cl)cc(/C=C2\NC(=O)NC2=O)cc1Br	-19%	11%	18µM*	.	-13%	-17%
CCNc1nc(NC(C)C)nc(N(n2cnnc2)S(=O)(=O)c2ccc(C)cc2)n1	-6%	-5%	2.2µM*	-7%	14%	1%
CCN1C(c2ccccc2)=C(c2ccccc2)S/C1=C/C=C1\SC(=S)N(C)C1=O	?	-17%[46.1 µM]	?	-7%	-7%	3.2µM*[fluorescent]
